# Hits are enriched below; roughly 6.2% of the tested compounds scored in any of these assays.
# AI-2 QS mod = modulators of Vibrio harveyi AI-2 quorum sensing system; Vibrio harveyi JMH597 AI-2 luminescence/OD600 ratio, 9 h; hits give low values; strain lacks LuxN and CqsS sensors; 0 = neutral-control median; activity change, % at 7.5 µM; actives 0.4% (n = 300,000); in the data active = activity change below about -75%, passing the limit was not always enough;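 also: luminescence divided by OD600 gain over 9 h not by final OD600 alone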
# SUMO Mot1 rescue = SUMOylation pathway inhibition by Mot1-301 growth rescue | actives 1% (n = 320,000) | S. cerevisiae Mot1-301 growth rescue, ATP luminescence, 38.5C; percent above DMSO median, 100 means doubled | growth rescue, % at 18.8 µM;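 active = every valid replicate shows activation above 250% relative to neutral control wells; inactive = the rest, any valid replicate at or below 250%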;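 also: OY570 slx delta 5 strain wells were the positive control but not used for scaling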
# NTR1 ag = activates human neurotensin receptor 1; NTR1-U2OS beta-arrestin-GFP spot imaging, agonist mode; activation, % at 20 µM; actives 0.17% (n = 330,000);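 active = activation at or above 40% of the spot to cytoplasm intensity ratio, with at least 20 cells analyzed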;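 also: 0% = DMSO without peptide and 100% = 100 nM NTR1 peptide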
# Target sequence (P30989 whole entry, looked up): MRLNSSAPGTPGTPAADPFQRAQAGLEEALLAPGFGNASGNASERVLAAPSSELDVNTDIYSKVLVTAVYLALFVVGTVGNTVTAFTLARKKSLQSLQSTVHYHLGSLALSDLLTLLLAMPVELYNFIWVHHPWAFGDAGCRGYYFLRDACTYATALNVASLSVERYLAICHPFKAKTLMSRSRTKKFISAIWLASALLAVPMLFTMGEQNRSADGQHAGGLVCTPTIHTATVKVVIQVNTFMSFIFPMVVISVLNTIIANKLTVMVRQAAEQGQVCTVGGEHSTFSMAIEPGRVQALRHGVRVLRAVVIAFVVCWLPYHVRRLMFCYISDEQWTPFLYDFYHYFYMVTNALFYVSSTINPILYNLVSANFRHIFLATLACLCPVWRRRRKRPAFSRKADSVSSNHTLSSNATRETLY
# AHR act = activators of human aryl hydrocarbon receptor; AID 2796; P35869; actives 2.5% (n = 320,000); AHR-responsive luciferase reporter cells, luminescence; activation, % at 5 µM; in the data active = activation above about 47%;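 also: 0% = vehicle wells and 100% = reference agonist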
# GRIN3A LBD mod = modulates the human NR3A ligand-binding domain | AID 1259313 | NR3A LBD differential scanning fluorimetry, Tm shift; 0% = protein alone, 100% = glycine-bound protein | actives 2.5% (n = 340,000) | Tm shift relative to glycine control, % at 25 µM;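 active = melting temperature shift of at least 10% of the positive control shift, at one fixed dose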
# Cardio protect = myocardial damage modulation in H9c2 cells | H9c2 cardiomyocytes, H2O2 injury protection, ATPLite, 2 h | protection from H2O2 cell death, % at 20 µM | actives 0.63% (n = 360,000);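 active = compounds giving at least 50% protection of heart cells from peroxide-induced death in the single-dose screen, raw or plate-pattern-corrected value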;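 also: 0% = DMSO wells with peroxide and 100% = DMSO wells without peroxide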
# * marks the source's active call; other numbers are inactive results; nt = no result shown; + = active, no number.
SMILES,AI-2 QS mod,SUMO Mot1 rescue,NTR1 ag,AHR act,GRIN3A LBD mod,Cardio protect
CC(=O)NCCc1nc2cc(NC(=O)COc3ccc(C)cc3)ccc2n1C,15.1,-1.4,-0.3,0.6,-0.6,0.2
O=C(/C=C/c1cccs1)Nc1nccs1,18.0,3.9,-0.3,21.3,-9.6,-16.7
COc1ccc(-c2ccc3c(N)c(C(=O)c4cccc(OC)c4)sc3n2)cc1,2.8,-0.6,-0.9,77.3*,17.4*,-3.6
Cc1c(NC(=O)C2CCCN2S(=O)(=O)c2ccccc2)c(=O)n(-c2ccccc2)n1C (stereo not drawn),22.4,-4.8,-1.7,-0.5,0.5,9.0
CC1C(=O)C(C)C(c2ccco2)NC1c1ccco1 (stereo not drawn),-0.3,-17.3,0.2,-1.4,3.6,-0.7
O=[N+]([O-])c1cc(CN2CCN(c3cccc(C(F)(F)F)c3)CC2)c2cccnc2c1O,-96.9*,53.9,2.0,1.4,9.4,nt
O=C(NC(=S)Nc1ccccc1N1CCOCC1)c1ccc(-c2ccccc2F)o1,11.4,-8.0,4.4,1.1,4.2,19.9
CC(=O)NC(c1ccco1)c1cc(F)c2cccnc2c1O (stereo not drawn),nt,-1.3,-1.2,-2.8,2.3,50.5*
c1coc(C2=NC(c3ccco3)C(c3ccco3)N2)c1 (stereo not drawn),nt,nt,nt,nt,-0.8,3.2
O=[N+]([O-])c1cccc(-c2nc(-c3ccccc3)c(-c3cccs3)[nH]2)c1,22.1,170.6,13.9,23.5,5.3,-20.2
O=[N+]([O-])c1ccc(C(O)CSC(=S)N2CCCCC2)cc1 (stereo not drawn),-9.3,8.2,2.4,0.8,0.6,-6.6
COc1ccc(NC(=O)c2nnn(CC(=O)Nc3ccc4c(c3)OCO4)c2N)cc1OC,15.7,-13.1,-0.1,6.4,-1.2,-0.7
O=C(CSc1nnc(NC(=O)c2ccco2)s1)Nc1ccccc1,34.9,-12.5,0.6,0.3,2.9,-5.4
COc1ccccc1C(CNC(=O)CCNC(=O)c1ccccc1Cl)N1CCCC1 (stereo not drawn),22.7,35.4,0.1,-1.3,3.4,-0.4
Cc1ccc(S(=O)(=O)N[C@H](C(=O)N2CCC(C(=O)N[C@@H](CCC(N)=O)C(=O)O)CC2)C(C)C)cc1,26.4,19.7,-0.7,0.1,0.8,6.0
Cc1c([N+](=O)[O-])c(C(=O)Nc2ccc3c(c2)OCCO3)nn1C,17.1,-4.5,-2.7,23.5,10.2*,2.4
CCS(=O)(=O)NCc1ccc2[nH]c3c(c2c1)CCCC3,31.5,252.3,0.8,6.4,nt,nt
CC(=O)c1ccccc1OCC(O)CN1CCN(CCN2C(=O)c3cccc4cccc(c34)C2=O)CC1 (stereo not drawn),9.1,nt,1.9,-8.0,2.1,58.4*
CCc1ccc(C(=O)N/N=C/c2cccc3ccccc23)nc1,31.5,-7.4,1.4,37.9,11.5*,-5.7
Cc1cc([N+](=O)[O-])nn1CC(=O)N/N=C/c1ccccc1O,52.3,0.9,-0.8,1.4,-2.3,57.8*
Cc1ccc(OCCn2c(=O)n(C)c3ccccc32)cc1,21.0,-3.0,2.9,20.8,-1.8,-9.2
O=C(Cc1ccc(Cl)cc1)Nc1ccc(S(=O)(=O)Nc2cnc3ccccc3n2)cc1,37.4,-5.4,2.0,1.3,10.2*,-4.2
Nc1nc2ccccc2n1/N=C/c1cccnc1,-4.8,-4.6,1.9,32.5,1.4,-6.5
COc1ccc(-c2cc(-c3nnc(-c4ccncc4)o3)c3ccccc3n2)cc1,0.2,-14.0,5.3,9.8,-6.0,23.4
COc1cc(-c2nc(-c3ccc4c(c3)-c3ccccc3S4(=O)=O)c(-c3ccccc3)[nH]2)cc(OC)c1O,18.9,8.5,6.6,8.2,7.2,37.7
SMILES,AI-2 QS mod,SUMO Mot1 rescue,NTR1 ag,AHR act,GRIN3A LBD mod,Cardio protect
O=C(CN1CCN(c2ccc(O)cc2)CC1)Nc1ccccc1C(=O)NCCc1ccccc1,nt,nt,5.3,74.4*,-4.3,45.4
COc1ccc(C)cc1NC(=O)CO/N=C(\N)CC(=O)NC1CCCCC1,nt,1.2,-2.3,2.2,-0.8,-1.6
O=CN/C=C/c1cccc(O)c1,nt,nt,nt,nt,14.0*,0.8
CC(C)NC(=O)N(C)C[C@H]1Oc2c(NC(=O)Nc3ccc(C(F)(F)F)cc3)cccc2C(=O)N([C@H](C)CO)C[C@@H]1C,nt,138.2,16.3,-0.7,0.6,10.7
CCOc1cc(/C=N\Nc2ccc([N+](=O)[O-])cc2)ccc1OCC(=O)Nc1ccc(C)c(C)c1,16.7,12.0,14.1,0.9,14.9*,-1.5
Cc1cc2oc(=O)cc(CN3CCc4ccccc43)c2cc1Cl,13.6,-23.9,3.8,50.2*,-2.8,-8.4
CC(NC(=O)c1ccco1)C(=O)N1CCN(C(c2ccccc2)c2ccccc2)CC1 (stereo not drawn),21.8,4.1,0.2,-4.9,11.1*,-1.9
CN(C)CCCNc1ccc(-c2n[nH]c(=O)c3ccccc23)cc1[N+](=O)[O-],11.3,-20.8,-0.1,-0.1,-2.1,55.1*
COc1ccc(C(=O)Nc2nc3ccc(S(C)(=O)=O)cc3s2)cc1,18.7,17.2,-0.5,-3.2,10.4*,-9.1
COc1ccc2c(c1)C(=O)[C@@H](O)[C@H](c1ccc(OC)c(Br)c1)O2,27.3,5.3,-0.5,18.3,1.8,51.6*
Cc1cc2cc(CCNC(=O)CCc3ccccc3)c(=O)[nH]c2cc1C,25.3,11.4,4.2,11.0,-2.7,2.5
Cc1cc(Nc2ccc(F)cc2)n2nc(C)nc2n1,4.5,1.5,-5.1,6.4,-0.2,-3.0
Cn1cccc1C(=O)OCc1cc(-c2ccco2)on1,nt,21.3,-2.1,-0.8,1.2,-10.2
c1ccc(CN2CCN(c3ncnc4c3[nH]c3ccccc34)CC2)cc1,21.6,85.4,20.4,38.0,-6.0,-26.3
O=C(C1CCCN(S(=O)(=O)c2ccc(F)cc2)C1)N1CCOCC1 (stereo not drawn),nt,nt,nt,nt,25.9*,4.5
COc1ccc2sc(NC(C)=O)nc2c1,10.9,93.9,-0.8,8.4,-0.5,-0.2
Cc1nc(-c2cccc(NC(=O)c3ccc(-n4cccn4)cc3)c2)cs1,nt,11.0,5.1,1.3,15.9*,38.7
O=C(/C(=C/O)N=Nc1cccc(C(F)(F)F)c1)c1ccccc1,22.3,1.1,-0.4,75.0*,-4.7,-5.9
CCCS(=O)(=O)N1CCCC(C(=O)NCCc2cccc(C)c2)C1 (stereo not drawn),14.8,18.7,2.1,0.5,-1.7,0.3
COc1ccc(C2/C=C\CN(C(=O)c3ccc(C)cc3)[C@H](Cc3ccccc3)C(=O)N2Cc2ccc(F)cc2)cc1 (stereo partly drawn),7.8,3.2,1.4,2.5,-6.6,85.2*
CC1(C(=O)NS(=O)(=O)c2ccccc2C(F)(F)F)CCN1C(=O)c1cccc(F)c1 (stereo not drawn),nt,nt,nt,nt,nt,6.3
COc1cc(/C=C/C(=O)c2ccc(NS(=O)(=O)c3ccc(C)cc3)cc2)ccc1OC(F)F,26.4,-24.9,9.4,1.6,22.9*,-19.7

# Screening results: PubChem, several laboratories
